This note sets out measurements from PubChem BioAssay AID1445 (SRMLSC, 2008).

The structures appear in SMILES notation. Screen size: about 220,000 compounds; about 910 (0.41%) were called active. The list comes from a sample in which actives are over-represented; it also holds similar structures and randomly drawn compounds. Measured potencies and affinities stand elsewhere. A number with no mark means an inactive call.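 Rule for the calls: active = primary inhibition above the hit cutoff, then over 50% inhibition at one or more dose response concentrations (cut at about 23% in these data, passing the limit was not always enough); inconclusive = conflicting primary data, or primary hits not chosen for dose response; inactive = low primary inhibition, or under 50% at every dose.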 Where a SMILES comes first, the peptide text is derived from it.

Chain of Aminopeptidase N (Plasmodium falciparum (isolate 3D7)) (O96935 whole entry, looked up): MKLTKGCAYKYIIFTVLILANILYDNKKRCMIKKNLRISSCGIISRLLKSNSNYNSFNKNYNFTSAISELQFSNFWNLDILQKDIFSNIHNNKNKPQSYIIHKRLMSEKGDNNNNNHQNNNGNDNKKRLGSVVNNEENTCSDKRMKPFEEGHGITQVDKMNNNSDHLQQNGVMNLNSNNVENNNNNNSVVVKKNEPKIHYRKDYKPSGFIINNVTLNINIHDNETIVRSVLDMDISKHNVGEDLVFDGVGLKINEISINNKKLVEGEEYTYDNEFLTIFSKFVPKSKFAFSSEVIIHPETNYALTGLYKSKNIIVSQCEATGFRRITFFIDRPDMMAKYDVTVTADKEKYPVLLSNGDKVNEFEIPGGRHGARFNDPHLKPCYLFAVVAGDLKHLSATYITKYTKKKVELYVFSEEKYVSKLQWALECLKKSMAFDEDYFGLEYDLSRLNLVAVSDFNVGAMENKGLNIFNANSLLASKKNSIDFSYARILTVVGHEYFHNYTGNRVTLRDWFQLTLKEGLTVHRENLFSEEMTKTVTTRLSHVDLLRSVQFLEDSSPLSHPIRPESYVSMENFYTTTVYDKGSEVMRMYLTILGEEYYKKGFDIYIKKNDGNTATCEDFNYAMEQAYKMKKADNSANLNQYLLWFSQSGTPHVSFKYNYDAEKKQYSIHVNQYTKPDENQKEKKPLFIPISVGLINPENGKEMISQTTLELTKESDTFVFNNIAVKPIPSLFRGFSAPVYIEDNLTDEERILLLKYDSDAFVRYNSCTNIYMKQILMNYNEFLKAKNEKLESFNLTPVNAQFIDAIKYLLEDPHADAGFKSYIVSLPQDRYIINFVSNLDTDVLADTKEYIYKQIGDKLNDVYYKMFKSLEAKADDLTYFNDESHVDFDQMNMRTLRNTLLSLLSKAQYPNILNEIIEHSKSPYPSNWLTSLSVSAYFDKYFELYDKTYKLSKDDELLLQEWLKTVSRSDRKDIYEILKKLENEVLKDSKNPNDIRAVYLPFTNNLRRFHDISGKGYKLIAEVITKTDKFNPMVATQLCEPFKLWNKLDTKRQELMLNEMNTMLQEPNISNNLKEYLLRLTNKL

This assay addresses Aminopeptidase N (Plasmodium falciparum (isolate 3D7)) (UniProt O96935). In words: P. falciparum M1AAP inhibitors, biochemical, fluorogenic H-Leu-NHMec substrate, 1536-well (AID 1445).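 Note: plate controls were DMSO full reaction for no effect and no enzyme background for full effect.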 The conditions noted are these: recombinant M1AAP, H-Leu-NHMec fluorogenic kinetic assay; at 30 µM, stronger effect = higher value unless noted.
As usually defined, the inhibition is the drop in the measured response relative to a control, in per cent. As for `CN1CCN(Cc2nc3ccccc3c(=O)n2Cc2nc(-c3ccc4ccccc4c3)cs2)CC1`, the inhibition is -1.75%.

Take `O=C(Cn1cncn1)N/N=C/c1ccncc1`: the inhibition is -2.16%.

As to `Oc1c(Cl)cc(Cl)c2c1NCCC2`, the inhibition was 7.06%.

`CCOC(=O)N1CCN(C(=O)C(=O)NNC(=O)COc2ccc(Cl)c(C)c2)CC1`: the inhibition is 3.22%.

With `O=C(CCCC(=O)N(CC(=O)NC1CCCCC1)Cc1ccc2c(c1)OCO2)Nc1ccccn1`, the inhibition was 1.7%.

`CCN1C(=O)C2(C(C#N)=C(N)Oc3n[nH]c(-c4ccccc4)c32)c2ccccc21` (configuration not stated): the inhibition is -4.58%.

As to `COc1ccc(C(=O)Nc2cc(C(=O)NCCc3ccccc3)ccc2Cl)cc1`, the inhibition is 13.3%.

Take `O=C(CSc1nc2ccccc2n1CC(=O)N1CCOCC1)N1CCCC1`: the inhibition is 1.43%.

On to `NS(=O)(=O)c1ccc(CCNC(=O)CSc2nc3ccsc3c(=O)n2CC(=O)O)cc1`, for which the inhibition was 2.18%.

`Cn1cnnc1SCC(=O)Nc1ccc2nc(SCc3ccccc3F)sc2c1`: the inhibition is -0.14%.

Turning to `CN(CC(=O)NC1CCCCC1)S(=O)(=O)c1ccc(Cl)cc1`, the inhibition is -0.77%.

On to `COc1ccc(OCCC(=O)OCC(=O)Nc2cccc(Br)c2)cc1`, for which the inhibition was 2.82%.

In the case of `Cc1cccc(OCC(=O)Nc2cccc(-c3nnc(-c4ccccc4)o3)c2)c1C`, the inhibition is 24% (active).

Consider `CCc1nnc(NS(=O)(=O)c2ccc(NC(=S)NC(=O)/C=C/c3ccccc3)cc2)s1`, for which the inhibition is 13.3%.

As for `CS(C)(=O)=NS(=O)(=O)c1ccc(Cl)cc1`, the inhibition was 1.82%.

`CCOc1ccc(NC(=O)C/C(N)=N/O)cc1`: the inhibition was -8.44%.

As for `CCOc1ccc(NC(=O)c2ccccc2NC(=O)CN(C)CC(=O)Nc2ccc(C)cc2)cc1`, the inhibition is 1.3%.

In the case of `CC(C)[C@H](NC(=O)[C@H](CC(=O)O)NC(=O)[C@H](CCCCN)NC(=O)[C@@H](N)CCCN=C(N)N)C(=O)N[C@@H](Cc1ccc(O)cc1)C(=O)O` (H-RKDVY-OH), the inhibition is -1.63%.

For the compound `O=C(O)c1cc(-c2ccco2)nc2ccccc12`, the inhibition was 5.44%.

In the case of `C=CCn1c(=O)c2c(nc3n2CC(C)CN3c2cccc(OC)c2)n(C)c1=O` (configuration not stated), the inhibition was 26.4% (active).

On to `CC(=O)Nc1ccccc1-c1nc2ccc(C(=O)N3CCN(c4cccc(C)c4)C(C)C3)cc2[nH]c1=O` (configuration not stated), for which the inhibition was 6.05%.

For the compound `Nc1ccc2nc(-c3ccc(Cl)cc3)[nH]c2c1`, the inhibition was 14%.

On to `COc1ccc(C2OC(=O)CC2C(=O)NCc2ccc(Cl)cc2)cc1OC` (configuration not stated), for which the inhibition is -0.93%.

As for `CC1CCCC(C)N1NC(=O)c1cccc(S(=O)(=O)N2CCc3ccccc32)c1` (configuration not stated), the inhibition was 1.3%.

Consider `CC1CCN(CC(=O)Nc2cccc([N+](=O)[O-])c2)CC1`, for which the inhibition was -0.43%.

With `Cc1ccc2[nH]c(=O)c(CN3CCCCC3)c(-c3ccccc3)c2c1`, the inhibition was -7.69%.

Turning to `Cc1ccccc1C(=O)NC1CCN(CC(=O)Nc2ccc3c(c2)OCCO3)CC1`, the inhibition was -1.09%.

With `CN1C(=O)C(C(=O)NC(C)(C)C)C2c3ccccc3OC13CCCCC23` (configuration not stated), the inhibition is 24.3% (active).

Turning to `Cn1c(SCC(=O)Nc2nccs2)nnc1C12CC3CC(CC(C3)C1)C2`, the inhibition was 6.61%.

As to `Cc1ccc(NC(=O)c2cc(C(C)(C)C)nn2Cc2ccccc2)cc1`, the inhibition was 5.05%.

As for `CC(C)Cn1c(SCC(=O)N2CCN(C(=O)c3ccco3)CC2)nc2ccccc2c1=O`, the inhibition is 7.56%.

For the compound `CC1CCCCC1NC(=O)CSc1nnnn1-c1ccccc1` (configuration not stated), the inhibition is 2.02%.

As for `O=C(O)c1cccc(CN2C(=O)S/C(=C/c3cccc([N+](=O)[O-])c3)C2=O)c1`, the inhibition is 3.75%.

In the case of `CCc1nc2sc3c(c2c(=O)n1N)CC(C)(C)OC3`, the inhibition is -0.3%.

`C/C(=N\NC(=O)CCc1ccccc1)C1C(=O)c2ccccc2C1=O`: the inhibition was 0.57%.

As for `c1ccn2c(SCc3ccc4c(c3)OCO4)nnc2c1`, the inhibition is 3.07%.

Take `N#CC(C#N)=C1C=CC=CN1/C(=C\c1ccco1)C(=O)c1ccc(Cl)cc1`: the inhibition was 17.2%.

Take `CCOC(=O)N1CCC(NC(=O)C2=CCN(S(=O)(=O)c3ccc(F)cc3)CC2)CC1`: the inhibition was -3%.

Regarding `Cc1nc2ccccc2c2oc(C(=O)N3CCN(C4CCCCC4)CC3)cc12`, the inhibition was 0.64%.

On to `Cc1nc2ccc(Cl)cc2c(-c2ccccc2F)c1CC(=O)O`, for which the inhibition was 16.3%.

As for `CCCCn1c(C)csc1=Nc1cccnc1`, the inhibition was 4.71%.

Consider `N#Cc1c(N2C(=O)Nc3ccccc3N2O)sc2c1CCCCCC2`, for which the inhibition was 11.8%.

Consider `O=C1c2ccccc2C(=O)N1Cc1ccco1`, for which the inhibition was 3.2%.

Turning to `CCCC(=O)NCc1cc(-c2nn(C)c(=O)c3ccccc23)ccc1C`, the inhibition is -1.83%.

For the compound `COc1cccc(-n2cc(CN(C)Cc3nc(Cc4ccccc4)no3)cn2)c1`, the inhibition was 0.62%.

Regarding `Cc1ccc(CNC(=O)CCNS(=O)(=O)c2ccc(C)cc2)cc1`, the inhibition is 9.63%.

Consider `Nc1nonc1C(=O)N/N=C/c1ccc(-c2cccc([N+](=O)[O-])c2)o1`, for which the inhibition was 7.55%.

For the compound `CN(Cc1c(O)ccc2c1oc(=O)c1ccccc12)C1CCCCC1`, the inhibition was 5.6%.

Regarding `O=C(CSc1nc2c(c(=O)[nH]1)CCC2)Nc1cccc(Cl)c1`, the inhibition is 1.88%.

On to `COc1ccc(OC)c(C2=NOC(C(=O)Nc3cccnc3)C2)c1` (configuration not stated), for which the inhibition is 7.85%.

`N#Cc1c(NC(=O)CN2CCOCC2)oc(-c2ccccc2)c1-c1ccccc1`: the inhibition is 23.5% (active).

As for `C=CCn1c(SCc2nc3ccccc3c(=O)[nH]2)nc2scc(C3CC3)c2c1=O`, the inhibition is 1.15%.

On to `COc1ccc(/C=C/C(=O)Nc2sc(Cc3ccccc3)c(C)c2C(N)=O)cc1`, for which the inhibition is 10.2%.

In the case of `Cc1cccc(OCCOCCSc2ncccn2)c1`, the inhibition was 11.6%.

With `Cc1ccc(NC(=O)CCNS(=O)(=O)c2ccc3c(c2)c(=O)n(C)c(=O)n3C)cc1C`, the inhibition is 9.45%.

As for `C(=N\Nc1nc2ccccc2[nH]1)/c1ccncc1`, the inhibition was 5.02%.

Take `CCC(=O)c1cc2c(C)cc(=O)oc2c(C)c1O`: the inhibition is 4.77%.
